Results reported in PubChem BioAssay.
The source made the active and inactive calls. Unless noted, how the calls were made is not given here.

Experiments:
[1] = test system: Wnt5a (protein binding on small-molecule microarray); test: Wnt5a binders on small-molecule microarray, primary screen, biophysical, 635/667 nm fluorescence (AID 1142); details: 635 nm fluorescence, higher = more signal;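 further: fluorescence read at 667 nm with signal to noise per printed feature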
[2] = cell viability in Huh7 cells, primary screen, cytotoxicity control for HCV replication inhibitor project, CellTiter-Glo luminescence, basal, 48 h (AID 1143); details: Huh7 HCV replicon, higher = more signal, called active from +8 up or from −8 down;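 further: Huh7 hepatoma cells carrying a hepatitis C replication reporter with no stimulus; test concentration not given here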
[3] = P. aeruginosa biofilm formation inhibitors, primary screen, PAO1 strain, BacTiter-Glo luminescence, LB-PBS (AID 1144); details: 12 h, higher = more signal
[4] = CREB reporter modulators without forskolin, primary screen, cell-based, PC12, CRE-LacZ reporter, unstimulated (AID 1145); details: no forskolin, luminescence, 4.5 h, higher = more signal, called active from +8 up or from −8 down
[5] = CREB reporter modulators under forskolin, primary screen, cell-based, PC12, CRE-LacZ reporter, forskolin-stimulated (AID 1146); details: luminescence, 4.5 h, higher = more signal, called active from +8 up or from −8 down;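 further: PC12 cells with 6xCRE LacZ reporter stimulated by forskolin 10 µM; beta-galactosidase reporter signal reflecting CREB driven transcription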
[6] = target: Streptavidin (Streptomyces avidinii) (UniProt P22629); test: streptavidin binders on small-molecule microarray, primary screen, artefact control for SMM compound annotation, biophysical, 635/667 nm fluorescence (AID 1147); details: streptavidin binding, higher = more signal;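 further: signal reflects streptavidin binding to arrayed compounds as a control protein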
[7] = small-molecule binders of probe aInhba, primary screen, biochemical, small-molecule microarray, 635/667 nm fluorescence (AID 1148); details: higher = more signal;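 further: score merges 667nm spot fluorescence with signal-to-noise for antibody binding to printed compounds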
[8] = target: Torsin-1A (Homo sapiens) (UniProt O14656); test: torsin A binders from cell lysate, primary screen, small-molecule microarray, wild-type, 635/667 nm (AID 1149); details: COS7 hTOR1A-WT lysate, 635 nm fluorescence, higher = more signal
[9] = target: Torsin-1A (Homo sapiens) (UniProt O14656); test: small-molecule binders of mutant TOR1A in lysate, primary screen, cell lysate, small-molecule microarray, COS7 lysate, 635/667 nm fluorescence (AID 1150); details: COS7 hTOR1A mutant lysate, 635 nm fluorescence, higher = more signal;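 further: score pools 667 nm emission and signal to noise measuring lysate protein binding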
[10] = test system: Sonic hedgehog protein (Shh); test: small-molecule binders of Shh protein, primary screen, biochemical, small-molecule microarray, 635/667 nm fluorescence (AID 1151); details: small-molecule microarray binding, 635 nm fluorescence; higher = more signal;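 further: Shh protein binding to compounds spotted on small-molecule microarray slides; score combines spot fluorescence intensity with signal-to-noise across triplicate slides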
[11] = E. coli DRC41 culture turbidity changes, primary screen, E. coli filamentation inducer project, strain DRC41, OD650, 48 h (AID 1152);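 further: E. coli MC1000 strain DRC41 lacking acrAB efflux pump and sulA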; details: E. coli DRC41 (acrAB sulA), higher = more signal, called active from +8 up or from −8 down
[12] = small-molecule binders of probe aLefty1, primary screen, biochemical, small-molecule microarray, 635/667 nm fluorescence (AID 1153); details: higher = more signal;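 further: score merges spot fluorescence with signal-to-noise ratio from the scanned slide images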
[13] = PSAC antagonists in infected red cells, primary screen, cell-based, P. falciparum Indochina, OD700, 1 h (AID 1154); details: P. falciparum Indochina infected RBC osmotic lysis, higher = more signal, called active from +8 up or from −8 down
[14] = PSAC antagonists in infected red cells, primary screen, cell-based, P. falciparum Indochina, OD700, 2 h (AID 1155);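 further: lysis reports solute entry through the parasite surface anion channel PSAC; channel blockers reduce lysis of infected cells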; details: P. falciparum Indochina infected erythrocytes, osmotic lysis OD700; higher = more signal, called active from +8 up or from −8 down
[15] = osmotic lysis modulators in infected erythrocytes, primary screen, PSAC antagonist project, cell-based, P. falciparum Indochina, OD700, 3 h (AID 1156); details: higher = more signal, called active from +8 up or from −8 down
[16] = PSAC antagonists in infected red cells, primary screen, cell-based, P. falciparum Indochina, OD700, 18 h (AID 1157); details: P. falciparum Indochina infected erythrocytes, osmotic lysis OD700, 18 h; higher = more signal, called active from +8 up or from −8 down
[17] = modulators of S6 phosphorylation in cells, primary screen, cell-based, A549, cytoblot, luminescence, serum-stimulated (AID 1158); details: A549 phospho-S6 cytoblot, 5 h, higher = more signal;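 further: serum-stimulated A549 lung adenocarcinoma cells; signal is phosphorylated S6 detected by cytoblot immunostaining with HRP secondary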
[18] = target: NADPH oxidase 2 (Homo sapiens) (UniProt P04839); test: NOX2-dependent H2O2 signal modulators, primary screen, NOX inhibitor project, cell-based, HEK293-NOX2, PMA-stimulated, Amplex Red fluorescence (AID 1159); details: 45 min, higher = more signal, called active from +8 up or from −8 down; further: test concentration not given here
[19] = target: NADPH oxidase 4 (Homo sapiens) (UniProt Q9NPH5); test: NOX4-dependent H2O2 signal modulators, primary screen, NOX inhibitor project, cell-based, HEK293-NOX4, tetracycline-induced, Amplex Red fluorescence (AID 1160); details: 45 min, higher = more signal, called active from +8 up or from −8 down
[20] = target: NADPH oxidase 5 (Homo sapiens) (UniProt Q96PH1); test: NOX5-dependent H2O2 signal modulators, primary screen, NOX inhibitor project, cell-based, HEK293-NOX5, Amplex Red fluorescence (AID 1161); details: HEK293-NOX5, ionomycin, 45 min, higher = more signal
Sequence of NADPH oxidase 5 (Homo sapiens) (Q96PH1 whole entry, looked up): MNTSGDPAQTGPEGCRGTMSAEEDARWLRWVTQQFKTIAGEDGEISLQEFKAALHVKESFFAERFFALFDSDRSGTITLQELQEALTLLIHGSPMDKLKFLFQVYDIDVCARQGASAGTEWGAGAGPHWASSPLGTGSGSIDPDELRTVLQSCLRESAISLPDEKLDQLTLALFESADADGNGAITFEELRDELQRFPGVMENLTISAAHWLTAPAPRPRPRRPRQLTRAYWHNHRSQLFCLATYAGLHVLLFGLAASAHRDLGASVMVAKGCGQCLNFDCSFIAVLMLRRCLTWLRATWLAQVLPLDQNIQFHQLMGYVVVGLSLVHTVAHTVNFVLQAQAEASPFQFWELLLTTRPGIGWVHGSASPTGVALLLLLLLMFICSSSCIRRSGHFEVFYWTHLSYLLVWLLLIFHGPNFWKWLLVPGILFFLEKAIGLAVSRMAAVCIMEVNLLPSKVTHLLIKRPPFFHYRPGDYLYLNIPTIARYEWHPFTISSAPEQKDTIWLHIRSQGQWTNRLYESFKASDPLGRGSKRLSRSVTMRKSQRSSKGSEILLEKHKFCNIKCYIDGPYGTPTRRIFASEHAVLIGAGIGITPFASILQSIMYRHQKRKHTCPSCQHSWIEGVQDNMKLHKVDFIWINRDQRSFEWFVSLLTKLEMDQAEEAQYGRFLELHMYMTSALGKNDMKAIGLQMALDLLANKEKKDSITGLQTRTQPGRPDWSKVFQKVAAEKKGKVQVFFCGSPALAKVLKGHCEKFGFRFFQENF

Sequence of Streptavidin (Streptomyces avidinii) (P22629 whole entry, looked up): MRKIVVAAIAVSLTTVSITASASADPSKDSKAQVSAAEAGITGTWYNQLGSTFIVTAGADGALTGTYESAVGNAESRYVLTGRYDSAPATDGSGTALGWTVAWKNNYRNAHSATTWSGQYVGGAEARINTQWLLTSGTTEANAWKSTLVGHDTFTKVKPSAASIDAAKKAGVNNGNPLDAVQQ
Sequence of NADPH oxidase 2 (Homo sapiens) (P04839 whole entry, looked up): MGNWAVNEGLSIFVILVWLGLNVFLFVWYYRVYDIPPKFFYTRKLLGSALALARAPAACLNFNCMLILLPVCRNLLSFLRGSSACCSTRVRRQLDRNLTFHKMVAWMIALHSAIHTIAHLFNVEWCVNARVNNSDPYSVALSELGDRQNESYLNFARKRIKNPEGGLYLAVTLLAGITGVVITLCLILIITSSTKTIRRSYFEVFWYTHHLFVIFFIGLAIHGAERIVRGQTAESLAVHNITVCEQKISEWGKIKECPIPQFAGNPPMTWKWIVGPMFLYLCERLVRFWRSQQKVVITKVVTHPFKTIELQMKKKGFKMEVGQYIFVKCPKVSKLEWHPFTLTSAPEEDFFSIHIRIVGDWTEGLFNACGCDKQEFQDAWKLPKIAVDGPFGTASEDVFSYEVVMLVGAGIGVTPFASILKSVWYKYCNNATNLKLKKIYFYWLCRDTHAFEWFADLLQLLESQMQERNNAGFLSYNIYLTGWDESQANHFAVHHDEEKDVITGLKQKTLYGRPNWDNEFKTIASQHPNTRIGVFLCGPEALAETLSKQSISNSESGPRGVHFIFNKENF
Sequence of NADPH oxidase 4 (Homo sapiens) (Q9NPH5 whole entry, looked up): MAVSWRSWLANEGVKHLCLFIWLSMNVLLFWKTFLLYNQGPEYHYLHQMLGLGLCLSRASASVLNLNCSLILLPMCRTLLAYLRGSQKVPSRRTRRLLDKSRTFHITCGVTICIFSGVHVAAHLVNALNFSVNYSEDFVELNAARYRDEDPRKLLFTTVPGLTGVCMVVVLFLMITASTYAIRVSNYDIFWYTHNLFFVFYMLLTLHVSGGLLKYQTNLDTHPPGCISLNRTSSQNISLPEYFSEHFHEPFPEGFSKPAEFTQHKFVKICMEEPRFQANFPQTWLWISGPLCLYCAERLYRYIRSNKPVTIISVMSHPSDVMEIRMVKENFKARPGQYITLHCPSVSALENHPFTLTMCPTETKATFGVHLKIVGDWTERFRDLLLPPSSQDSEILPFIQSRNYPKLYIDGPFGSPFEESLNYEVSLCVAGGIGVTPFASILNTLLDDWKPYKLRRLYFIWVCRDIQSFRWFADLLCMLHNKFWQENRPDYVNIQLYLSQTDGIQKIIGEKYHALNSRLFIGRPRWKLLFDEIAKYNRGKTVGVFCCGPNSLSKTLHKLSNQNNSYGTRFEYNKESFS
Sequence of Torsin-1A (Homo sapiens) (O14656 whole entry, looked up): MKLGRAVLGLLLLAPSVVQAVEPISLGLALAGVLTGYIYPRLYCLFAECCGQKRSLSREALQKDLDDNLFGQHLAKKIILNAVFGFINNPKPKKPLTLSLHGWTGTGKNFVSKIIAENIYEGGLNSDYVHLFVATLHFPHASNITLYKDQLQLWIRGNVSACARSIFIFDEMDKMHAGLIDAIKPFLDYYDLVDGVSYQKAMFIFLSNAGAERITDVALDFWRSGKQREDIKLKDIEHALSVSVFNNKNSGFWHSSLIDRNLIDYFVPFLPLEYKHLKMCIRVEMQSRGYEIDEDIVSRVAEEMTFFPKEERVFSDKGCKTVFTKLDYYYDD

Row | SMILES | composite z-score [1] | z-score [2] | z-score [3] | z-score [4] | z-score [5] | composite z-score [6] | composite z-score [7] | composite z-score [8] | composite z-score [9] | composite z-score [10] | z-score [11] | composite z-score [12] | z-score [13] | z-score [14] | z-score [15] | z-score [16] | z-score [17] | z-score [18] | z-score [19] | z-score [20]
1 | COC(=O)[C@@]1(Cc2ccc(F)cc2)[C@H]2c3cc(C(=O)N(C)C)n(Cc4ccccc4)c3C[C@H]2CN1C(=O)c1ccccc1 | 0.198 | -2.67 (inactive) | -0.22 (inactive) | -0.379 (inactive) | 1.42 (inactive) | 1.16 | 0.218 | -0.243 | 0.099 | 0.0292 | -1.39 (inactive) | 0.342 | 2.6 (inactive) | 0.672 (inactive) | 0.657 (inactive) | 1.23 (inactive) | -0.231 | 1.01 (inactive) | 0.734 (inactive) | 1.89
2 | COc1cc2c(cc1OC)CN(C(=O)[C@H]1[C@@H]3C(=O)O[C@@H](c4ccccc4)[C@@H](c4ccccc4)N3[C@@H](c3ccc(O)cc3)[C@]13C(=O)Nc1ccccc13)CC2 | 0.0185 | -1.57 (inactive) | -0.219 (inactive) | 0.358 (inactive) | 0.282 (inactive) | -0.805 | 0.417 | 0.191 | 1.36 | 0.931 | -0.444 (inactive) | 0.0036 | 0.734 (inactive) | -0.397 (inactive) | -0.473 (inactive) | 0.801 (inactive) | 0.0493 | 0.96 (inactive) | 0.754 (inactive) | 1.37
3 | OCCCC1=CC(c2cccs2)N(Cc2cc3c(cc2Br)OCO3)CC1 (stereo not given) | -0.094 | -1.18 (inactive) | -0.137 (inactive) | 0.0563 (inactive) | -0.056 (inactive) | -0.0072 | -0.024 | 0.155 | 0.396 | 1.4 | -1.3 (inactive) | 0.187 | 5.53 (inactive) | 0.887 (inactive) | -0.281 (inactive) | 0.625 (inactive) | -0.684 | -0.283 (inactive) | -0.294 (inactive) | -0.768
4 | C=CC1(C(=O)OC)CC=C(C(=O)OC)CC1 (stereo not given) | 0.181 | -1.3 (inactive) | 0.132 (inactive) | 0.332 (inactive) | 0.0857 (inactive) | 0.596 | -0.154 | 0.226 | 0.823 | 0.434 | 0.2 (inactive) | 0.0262 | 0.655 (inactive) | -0.87 (inactive) | -1.3 (inactive) | -1.96 (inactive) | 0.674 | 0.379 (inactive) | -0.389 (inactive) | -0.0703
5 | COCCCNC(=O)[C@@H]1c2ccccc2C(=O)N(Cc2ccccc2Cl)[C@H]1c1ccc(CO)cc1 | -0.0355 | -0.0743 (inactive) | 0.66 (inactive) | -0.179 (inactive) | -0.268 (inactive) | 0.128 | 0.326 | 0.494 | 0.857 | 0.861 | 2.51 (inactive) | -0.121 | 1.62 (inactive) | 0.293 (inactive) | 0.621 (inactive) | 0.11 (inactive) | -0.0671 | -0.285 (inactive) | 0.986 (inactive) | 0.306
6 | O=C1NC(=O)C2C1C=CC(C(O)c1cccs1)N2Nc1ccc(Cl)cc1Cl (stereo not given) | -0.0653 | 0.0581 (inactive) | -0.24 (inactive) | -0.136 (inactive) | -0.109 (inactive) | -0.695 | -0.118 | 0.352 | 0.112 | -0.0963 | -0.713 (inactive) | -0.012 | 2.33 (inactive) | 1.32 (inactive) | -0.0207 (inactive) | 1.34 (inactive) | -0.27 | -0.483 (inactive) | -4.81 (inactive) | -1.57
7 | C=CCC(OC(C)=O)[C@@H]1[C@@H](N(Cc2ccc(-c3ccccc3)cc2)C(=O)Cc2ccc(OC)cc2)c2cc(OCCCO)ccc2N1C(=O)Cc1ccc2ccccc2c1 (stereo not given in full) | -0.263 | -1.45 (inactive) | 0.294 (inactive) | 0.745 (inactive) | 0.358 (inactive) | 0.192 | -0.0221 | -0.921 | 0.616 | 0.412 | -0.59 (inactive) | -0.0654 | 0.747 (inactive) | 0.314 (inactive) | 0.198 (inactive) | 0.186 (inactive) | -0.185 | 0.304 (inactive) | 1.09 (inactive) | 1.35
8 | CN(C)C(=O)[C@]1(Cc2ccccc2N=[N+]=[N-])N=C(c2ccc(OCCCO)cc2)O[C@@H]1c1ccccc1N=[N+]=[N-] | 0.46 | -4.48 (inactive) | -0.938 (inactive) | 0.0686 (inactive) | -1 (inactive) | 1.41 | -0.0162 | 1.49 | 0.799 | 0.428 | 1.02 (inactive) | 0.431 | 30.7 (active) | 25.6 (active) | 1.15 (inactive) | 7.43 (inactive) | 2.53 | -1.59 (inactive) | 0.482 (inactive) | 0.199
